Article PMC7862700, “An all-to-all approach to the identification of sequence-specific readers for epigenetic DNA modifications on cytosine”

How the values were obtained:
Assay in all cases: DAPPL (digital affinity profiling via proximity ligation, sequencing); 10 mM Tris-HCl pH 7.5, 50 mM NaCl, 1 mM DTT, 4% glycerol, room temperature, 30 min; GST-TFs on glutathione beads, 16-mer random dsDNA library, 0.1% formaldehyde crosslink after washing; high values mean tight binding
ETV5 = ETV5 (Homo sapiens, UniProt P41161 1-510); conditions: protein: recombinant; tags: N-terminal GST; dsDNA, one strand shown
Summary of the method: (§1)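 The binding signal reported is, for every hexamer, its read frequency for a factor over its read frequency for the tag-only sample. Reads came from pools of yeast-expressed, GST-fused human transcription factors on glutathione beads, barcoded with DNA and mixed with that sample, which were incubated with 200 nmole of a random double-stranded 16-mer DNA library in Tris/NaCl/DTT/glycerol buffer at room temperature for 30 min. After washing, the pools were crosslinked with 0.1% formaldehyde, proximity-ligated with BsaI/T4 ligase for 1 h at 37 °C, PCR-amplified and sequenced on an Illumina NextSeq500.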

HSF1 = HSF1 (Homo sapiens, UniProt Q00613 1-529); conditions: protein: recombinant; tags: N-terminal GST; chain copies: 3; dsDNA, one strand shown
Summary of the method: as §1

SPIC = target: T1, SPIC (Homo sapiens, UniProt Q8N5J4 1-248); conditions: protein: recombinant; tags: N-terminal GST; dsDNA, one strand shown
T1 sequence: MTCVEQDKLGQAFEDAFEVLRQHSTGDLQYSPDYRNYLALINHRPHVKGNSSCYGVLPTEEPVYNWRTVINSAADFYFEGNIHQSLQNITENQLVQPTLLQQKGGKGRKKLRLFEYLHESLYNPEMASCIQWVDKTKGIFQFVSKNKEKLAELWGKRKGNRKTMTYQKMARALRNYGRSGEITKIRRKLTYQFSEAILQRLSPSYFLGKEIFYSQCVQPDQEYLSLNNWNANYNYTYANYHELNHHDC
Summary of the method: as §1

ELF4 = ELF4 (Homo sapiens, UniProt Q99607 1-663); conditions: protein: recombinant; tags: N-terminal GST; dsDNA, one strand shown
Summary of the method: as §1

ELK4 = target: T2, ELK4 (Homo sapiens, UniProt P28324-2 1-405); conditions: protein: recombinant; tags: N-terminal GST; dsDNA, one strand shown
T2 sequence: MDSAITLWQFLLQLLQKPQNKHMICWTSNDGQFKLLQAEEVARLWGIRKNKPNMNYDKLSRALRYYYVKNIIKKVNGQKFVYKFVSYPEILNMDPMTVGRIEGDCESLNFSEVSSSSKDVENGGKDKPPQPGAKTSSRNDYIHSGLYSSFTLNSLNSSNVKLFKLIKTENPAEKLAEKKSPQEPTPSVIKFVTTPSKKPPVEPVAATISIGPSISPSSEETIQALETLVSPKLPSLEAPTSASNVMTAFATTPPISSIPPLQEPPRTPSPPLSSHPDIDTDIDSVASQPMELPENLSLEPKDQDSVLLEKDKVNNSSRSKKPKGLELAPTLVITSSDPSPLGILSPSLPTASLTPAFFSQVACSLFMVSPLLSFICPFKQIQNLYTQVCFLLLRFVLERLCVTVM
Summary of the method: as §1

ETV2 = target: T3, ETV2 (Homo sapiens, UniProt O00321 1-342); conditions: protein: recombinant; tags: N-terminal GST; dsDNA, one strand shown
T3 sequence: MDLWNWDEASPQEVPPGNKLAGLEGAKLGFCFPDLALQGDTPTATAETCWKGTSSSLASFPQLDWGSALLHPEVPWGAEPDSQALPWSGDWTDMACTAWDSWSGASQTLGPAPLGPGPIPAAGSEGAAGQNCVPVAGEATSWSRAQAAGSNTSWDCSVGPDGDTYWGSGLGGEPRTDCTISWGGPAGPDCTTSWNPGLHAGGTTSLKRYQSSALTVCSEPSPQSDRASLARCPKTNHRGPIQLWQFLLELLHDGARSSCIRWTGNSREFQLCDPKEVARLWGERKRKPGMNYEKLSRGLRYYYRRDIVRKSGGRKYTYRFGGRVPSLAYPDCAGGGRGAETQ
Summary of the method: as §1

ETV1 = ETV1 (Homo sapiens, UniProt P50549 1-477); conditions: protein: recombinant; tags: N-terminal GST; dsDNA, one strand shown
Summary of the method: as §1

ERF = target: T4, ERF (Homo sapiens, UniProt P50548 1-548); conditions: protein: recombinant; tags: N-terminal GST; dsDNA, one strand shown
T4 sequence: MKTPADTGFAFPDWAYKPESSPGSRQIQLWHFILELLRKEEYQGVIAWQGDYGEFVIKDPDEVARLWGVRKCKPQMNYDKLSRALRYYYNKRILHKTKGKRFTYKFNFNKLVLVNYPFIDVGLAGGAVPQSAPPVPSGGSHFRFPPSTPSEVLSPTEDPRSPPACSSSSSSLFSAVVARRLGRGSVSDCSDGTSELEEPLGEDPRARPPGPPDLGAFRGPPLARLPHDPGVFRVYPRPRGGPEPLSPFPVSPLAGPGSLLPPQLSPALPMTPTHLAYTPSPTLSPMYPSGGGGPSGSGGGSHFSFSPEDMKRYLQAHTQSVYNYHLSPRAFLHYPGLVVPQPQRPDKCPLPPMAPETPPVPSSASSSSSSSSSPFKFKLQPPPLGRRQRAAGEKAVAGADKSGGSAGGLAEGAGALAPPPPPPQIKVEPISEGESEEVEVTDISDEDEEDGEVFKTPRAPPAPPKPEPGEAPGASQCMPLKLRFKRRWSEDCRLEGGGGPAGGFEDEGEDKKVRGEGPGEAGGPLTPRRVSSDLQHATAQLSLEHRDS
Summary of the method: as §1

ETV3L = target: T5, ETV3L (Homo sapiens, UniProt Q6ZN32 1-361); conditions: protein: recombinant; tags: N-terminal GST; dsDNA, one strand shown
T5 sequence: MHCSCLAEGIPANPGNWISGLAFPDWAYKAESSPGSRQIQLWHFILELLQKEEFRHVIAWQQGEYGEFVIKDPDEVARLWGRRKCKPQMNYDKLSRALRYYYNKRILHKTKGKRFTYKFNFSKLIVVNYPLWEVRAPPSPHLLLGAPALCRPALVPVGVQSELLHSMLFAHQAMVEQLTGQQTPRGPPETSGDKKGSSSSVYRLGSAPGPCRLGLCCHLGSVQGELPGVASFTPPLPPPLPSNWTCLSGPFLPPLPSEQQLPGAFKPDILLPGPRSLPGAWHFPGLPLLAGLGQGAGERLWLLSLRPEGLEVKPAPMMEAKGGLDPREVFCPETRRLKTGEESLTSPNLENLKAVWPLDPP
Summary of the method: as §1

ETS2 = target: T6, ETS2 (Homo sapiens, UniProt P15036 1-469); conditions: protein: recombinant; tags: N-terminal GST; dsDNA, one strand shown
T6 sequence: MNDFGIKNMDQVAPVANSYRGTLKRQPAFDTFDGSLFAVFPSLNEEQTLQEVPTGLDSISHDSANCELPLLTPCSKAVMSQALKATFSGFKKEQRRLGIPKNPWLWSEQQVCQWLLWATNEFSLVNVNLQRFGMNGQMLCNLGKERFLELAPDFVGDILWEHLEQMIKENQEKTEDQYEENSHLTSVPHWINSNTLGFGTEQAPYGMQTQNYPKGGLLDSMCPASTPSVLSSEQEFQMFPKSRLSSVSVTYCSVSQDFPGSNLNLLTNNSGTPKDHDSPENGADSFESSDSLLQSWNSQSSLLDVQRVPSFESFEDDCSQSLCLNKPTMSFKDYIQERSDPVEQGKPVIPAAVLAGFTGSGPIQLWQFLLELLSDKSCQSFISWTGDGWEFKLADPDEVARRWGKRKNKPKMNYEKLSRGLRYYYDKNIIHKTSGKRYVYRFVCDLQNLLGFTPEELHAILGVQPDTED
Summary of the method: as §1

SPDEF = target: T7, SPDEF (Homo sapiens, UniProt O95238 1-335); conditions: protein: recombinant; tags: N-terminal GST; dsDNA, one strand shown
T7 sequence: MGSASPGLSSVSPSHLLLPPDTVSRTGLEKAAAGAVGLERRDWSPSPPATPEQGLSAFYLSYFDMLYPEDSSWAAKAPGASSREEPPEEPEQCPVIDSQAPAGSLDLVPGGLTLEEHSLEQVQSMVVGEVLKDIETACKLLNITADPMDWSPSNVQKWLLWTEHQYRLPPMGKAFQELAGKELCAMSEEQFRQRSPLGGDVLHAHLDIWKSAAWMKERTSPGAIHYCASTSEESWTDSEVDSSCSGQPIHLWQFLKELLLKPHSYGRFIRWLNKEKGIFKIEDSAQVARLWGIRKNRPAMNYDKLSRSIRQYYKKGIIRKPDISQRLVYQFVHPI
Summary of the method: as §1

ETV7 = target: T8, ETV7 (Homo sapiens, UniProt Q9Y603 1-341); conditions: protein: recombinant; tags: N-terminal GST; dsDNA, one strand shown
T8 sequence: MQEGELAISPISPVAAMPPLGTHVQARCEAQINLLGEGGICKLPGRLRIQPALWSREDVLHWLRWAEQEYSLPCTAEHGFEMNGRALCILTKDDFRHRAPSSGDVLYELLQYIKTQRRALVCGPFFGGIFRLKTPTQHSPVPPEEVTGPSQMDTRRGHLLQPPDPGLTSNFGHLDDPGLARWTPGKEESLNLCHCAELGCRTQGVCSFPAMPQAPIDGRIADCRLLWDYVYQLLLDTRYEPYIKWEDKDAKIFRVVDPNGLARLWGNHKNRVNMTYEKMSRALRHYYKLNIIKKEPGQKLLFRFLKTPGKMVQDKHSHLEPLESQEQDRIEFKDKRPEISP
Summary of the method: as §1

ELF5 = target: T9, ELF5 (Homo sapiens, UniProt Q9UKW6-2 1-255); conditions: protein: recombinant; tags: N-terminal GST; dsDNA, one strand shown
T9 sequence: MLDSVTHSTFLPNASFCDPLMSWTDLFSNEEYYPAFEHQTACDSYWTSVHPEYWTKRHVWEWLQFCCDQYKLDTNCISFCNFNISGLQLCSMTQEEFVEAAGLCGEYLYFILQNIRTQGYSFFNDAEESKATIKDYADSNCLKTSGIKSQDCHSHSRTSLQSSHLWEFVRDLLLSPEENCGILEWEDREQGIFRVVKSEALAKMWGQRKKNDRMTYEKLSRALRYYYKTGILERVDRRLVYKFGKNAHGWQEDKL
Summary of the method: as §1

ETV3 = target: T10, ETV3 (Homo sapiens, UniProt P41162-2 1-143); conditions: protein: recombinant; tags: N-terminal GST; dsDNA, one strand shown
T10 sequence: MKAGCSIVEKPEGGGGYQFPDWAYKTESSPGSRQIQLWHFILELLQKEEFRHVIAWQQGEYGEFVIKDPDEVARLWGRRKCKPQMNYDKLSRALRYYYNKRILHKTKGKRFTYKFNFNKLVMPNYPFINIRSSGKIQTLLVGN
Summary of the method: as §1

ETV6 = ETV6 (Homo sapiens, UniProt P41212 1-452); conditions: protein: recombinant; tags: N-terminal GST; dsDNA, one strand shown
Summary of the method: as §1

FEV = target: T11, FEV (Homo sapiens, UniProt Q99581 1-238); conditions: protein: recombinant; tags: N-terminal GST; dsDNA, one strand shown
T11 sequence: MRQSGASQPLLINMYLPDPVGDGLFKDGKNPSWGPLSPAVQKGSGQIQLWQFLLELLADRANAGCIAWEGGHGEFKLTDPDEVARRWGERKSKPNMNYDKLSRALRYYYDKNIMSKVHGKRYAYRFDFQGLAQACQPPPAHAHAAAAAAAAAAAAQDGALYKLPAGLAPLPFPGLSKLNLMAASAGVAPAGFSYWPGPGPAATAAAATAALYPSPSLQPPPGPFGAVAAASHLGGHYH
Summary of the method: as §1

CRX = CRX (Homo sapiens, UniProt O43186 1-299); conditions: protein: recombinant; tags: N-terminal GST; dsDNA, one strand shown
Summary of the method: as §1

Sequence of HSF1 (Q00613 whole entry): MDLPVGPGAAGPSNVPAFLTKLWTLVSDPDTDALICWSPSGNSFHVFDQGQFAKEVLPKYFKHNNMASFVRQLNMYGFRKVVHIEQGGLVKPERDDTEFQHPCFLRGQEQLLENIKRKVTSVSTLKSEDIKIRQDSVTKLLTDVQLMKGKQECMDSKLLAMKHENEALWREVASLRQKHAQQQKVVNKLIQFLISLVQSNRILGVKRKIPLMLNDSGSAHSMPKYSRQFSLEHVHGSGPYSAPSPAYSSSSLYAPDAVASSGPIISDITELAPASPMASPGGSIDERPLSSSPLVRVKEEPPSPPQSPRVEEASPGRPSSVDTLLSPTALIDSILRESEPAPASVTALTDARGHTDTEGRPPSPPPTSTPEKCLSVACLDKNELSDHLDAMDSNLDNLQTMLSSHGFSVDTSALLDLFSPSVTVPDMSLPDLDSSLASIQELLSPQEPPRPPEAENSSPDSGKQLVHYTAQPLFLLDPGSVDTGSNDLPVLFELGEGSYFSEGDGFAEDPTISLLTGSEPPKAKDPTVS
Sequence of ELF4 (Q99607 whole entry): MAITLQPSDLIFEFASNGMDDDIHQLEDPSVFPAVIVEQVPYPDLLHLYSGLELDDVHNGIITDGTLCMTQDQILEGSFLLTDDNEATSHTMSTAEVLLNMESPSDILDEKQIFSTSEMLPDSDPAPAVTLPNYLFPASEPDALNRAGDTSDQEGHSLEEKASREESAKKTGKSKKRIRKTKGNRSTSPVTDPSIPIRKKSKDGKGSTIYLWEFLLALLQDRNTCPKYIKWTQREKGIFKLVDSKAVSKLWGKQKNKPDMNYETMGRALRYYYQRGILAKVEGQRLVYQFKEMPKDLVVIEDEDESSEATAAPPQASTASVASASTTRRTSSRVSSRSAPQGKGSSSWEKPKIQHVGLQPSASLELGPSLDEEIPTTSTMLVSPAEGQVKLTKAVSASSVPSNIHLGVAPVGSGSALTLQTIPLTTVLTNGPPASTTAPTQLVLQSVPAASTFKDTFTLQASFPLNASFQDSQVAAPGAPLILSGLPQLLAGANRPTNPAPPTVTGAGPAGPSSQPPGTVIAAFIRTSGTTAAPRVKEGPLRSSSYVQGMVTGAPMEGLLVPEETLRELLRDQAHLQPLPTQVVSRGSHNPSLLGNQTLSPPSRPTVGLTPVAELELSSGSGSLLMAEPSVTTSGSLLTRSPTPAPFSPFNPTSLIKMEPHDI
Sequence of ETV6 (P41212 whole entry): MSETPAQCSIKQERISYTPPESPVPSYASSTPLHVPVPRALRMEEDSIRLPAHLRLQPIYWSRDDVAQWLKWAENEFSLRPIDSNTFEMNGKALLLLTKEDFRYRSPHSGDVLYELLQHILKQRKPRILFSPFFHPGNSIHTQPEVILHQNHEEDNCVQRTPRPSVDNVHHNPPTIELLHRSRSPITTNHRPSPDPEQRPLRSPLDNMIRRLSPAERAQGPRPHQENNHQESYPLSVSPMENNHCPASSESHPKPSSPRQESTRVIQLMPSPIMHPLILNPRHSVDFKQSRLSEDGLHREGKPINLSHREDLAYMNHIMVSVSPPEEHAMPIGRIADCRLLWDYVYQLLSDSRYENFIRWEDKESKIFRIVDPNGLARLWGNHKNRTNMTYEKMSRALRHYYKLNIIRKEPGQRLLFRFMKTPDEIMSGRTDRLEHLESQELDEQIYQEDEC
Sequence of ETV1 (P50549 whole entry): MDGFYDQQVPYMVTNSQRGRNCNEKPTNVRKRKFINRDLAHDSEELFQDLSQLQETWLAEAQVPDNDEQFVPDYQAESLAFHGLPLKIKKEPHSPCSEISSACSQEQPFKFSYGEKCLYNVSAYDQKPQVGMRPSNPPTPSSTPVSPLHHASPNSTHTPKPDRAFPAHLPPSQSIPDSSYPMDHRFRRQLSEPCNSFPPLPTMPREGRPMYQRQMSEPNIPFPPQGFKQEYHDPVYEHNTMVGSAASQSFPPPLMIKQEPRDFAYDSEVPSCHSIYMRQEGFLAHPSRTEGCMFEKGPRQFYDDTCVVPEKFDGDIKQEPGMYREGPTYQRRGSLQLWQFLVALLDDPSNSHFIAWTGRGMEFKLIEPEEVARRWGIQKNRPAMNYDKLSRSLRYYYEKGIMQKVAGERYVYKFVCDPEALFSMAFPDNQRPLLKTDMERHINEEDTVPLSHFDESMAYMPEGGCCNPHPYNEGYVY
Sequence of ETV5 (P41161 whole entry, the tested form may be a part): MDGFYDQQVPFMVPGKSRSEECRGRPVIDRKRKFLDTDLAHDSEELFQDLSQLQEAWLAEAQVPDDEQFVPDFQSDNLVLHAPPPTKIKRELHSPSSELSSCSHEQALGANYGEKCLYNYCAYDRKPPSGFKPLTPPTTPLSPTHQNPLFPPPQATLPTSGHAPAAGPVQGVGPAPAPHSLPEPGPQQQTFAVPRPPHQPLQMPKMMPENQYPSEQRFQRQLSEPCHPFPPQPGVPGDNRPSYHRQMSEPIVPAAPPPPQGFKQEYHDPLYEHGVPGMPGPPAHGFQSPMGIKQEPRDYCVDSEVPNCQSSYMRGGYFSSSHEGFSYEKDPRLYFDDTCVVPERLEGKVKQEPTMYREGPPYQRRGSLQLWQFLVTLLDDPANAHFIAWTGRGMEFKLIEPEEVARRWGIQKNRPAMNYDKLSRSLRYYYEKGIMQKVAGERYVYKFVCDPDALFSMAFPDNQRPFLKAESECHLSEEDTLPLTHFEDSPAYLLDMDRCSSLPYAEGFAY
Sequence of CRX (O43186 whole entry): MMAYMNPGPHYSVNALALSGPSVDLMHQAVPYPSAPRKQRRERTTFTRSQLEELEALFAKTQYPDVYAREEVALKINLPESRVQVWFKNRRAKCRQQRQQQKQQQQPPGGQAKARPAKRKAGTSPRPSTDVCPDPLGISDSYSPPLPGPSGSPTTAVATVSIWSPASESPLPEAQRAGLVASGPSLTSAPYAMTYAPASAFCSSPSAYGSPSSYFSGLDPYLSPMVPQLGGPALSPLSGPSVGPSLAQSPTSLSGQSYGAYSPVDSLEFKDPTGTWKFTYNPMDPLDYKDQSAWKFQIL

| Sequence | binding signal (ETV5) | binding signal (HSF1) | binding signal (SPIC) | binding signal (ELF4) | binding signal (ELK4) | binding signal (ETV2) | binding signal (ETV1) | binding signal (ERF) | binding signal (ETV3L) | binding signal (ETS2) | binding signal (SPDEF) | binding signal (ETV7) | binding signal (ELF5) | binding signal (ETV3) | binding signal (ETV6) | binding signal (FEV) | binding signal (CRX) |
| --- | --- | --- | --- | --- | --- | --- | --- | --- | --- | --- | --- | --- | --- | --- | --- | --- | --- |
| GAATAC | 1.01 fold enrichment (6-mer frequency, TF over GST control) | 1.16 fold enrichment (6-mer frequency, TF over GST control) | 1.06 fold enrichment (6-mer frequency, TF over GST control) | 1.01 fold enrichment (6-mer frequency, TF over GST control) | 1.05 fold enrichment (6-mer frequency, TF over GST control) | 1.05 fold enrichment (6-mer frequency, TF over GST control) | 1.09 fold enrichment (6-mer frequency, TF over GST control) | 1.11 fold enrichment (6-mer frequency, TF over GST control) | 1.01 fold enrichment (6-mer frequency, TF over GST control) | 1.02 fold enrichment (6-mer frequency, TF over GST control) | 1 fold enrichment (6-mer frequency, TF over GST control) | 1.01 fold enrichment (6-mer frequency, TF over GST control) | 1.03 fold enrichment (6-mer frequency, TF over GST control) | 1.07 fold enrichment (6-mer frequency, TF over GST control) | 1.03 fold enrichment (6-mer frequency, TF over GST control) |  |  |
| TTTGGC | 1.32 fold enrichment (6-mer frequency, TF over GST control) | 1.23 fold enrichment (6-mer frequency, TF over GST control) | 1.45 fold enrichment (6-mer frequency, TF over GST control) | 1.26 fold enrichment (6-mer frequency, TF over GST control) | 1.23 fold enrichment (6-mer frequency, TF over GST control) | 1.31 fold enrichment (6-mer frequency, TF over GST control) | 1.22 fold enrichment (6-mer frequency, TF over GST control) | 1.29 fold enrichment (6-mer frequency, TF over GST control) | 1.23 fold enrichment (6-mer frequency, TF over GST control) | 1.18 fold enrichment (6-mer frequency, TF over GST control) | 1.12 fold enrichment (6-mer frequency, TF over GST control) | 1.24 fold enrichment (6-mer frequency, TF over GST control) | 1.18 fold enrichment (6-mer frequency, TF over GST control) | 1.21 fold enrichment (6-mer frequency, TF over GST control) | 1.26 fold enrichment (6-mer frequency, TF over GST control) | 1.27 fold enrichment (6-mer frequency, TF over GST control) | 1.49 fold enrichment (6-mer frequency, TF over GST control) |
